# Laboratory results taken from the supplement of paper PMC8728848.
# The sample as a whole holds a higher share of the strongest signals than the screen did.
# B1: HBHA-Rv (Mycobacterium tuberculosum), P0A5P6 (protein)
# chain: MAENSNIDDIKAPLLAALGAADLALATVNELITNLRERAEETRTDTRSRVEESRARLTKLQEDLPEQLTELREKFTAEELRKAAEGYLEAATSRYNELVERGEAALERLRSQQSFEEVSARAEGYVDQAVELTQEALGTVASQTRAVGERAAKLVGIELPKKAAPAKKAAPAKKAAPAKKAAAKKAPAKKAAAKKVTQK
# Legend:
# Assay in all cases: glycan array binding signal (z-score within array); higher = stronger binding
# Settings in all cases: glycan notation: IUPAC condensed, linker removed
# [1] = target: Fuc(a1-2)Gal(b1-3)[Fuc(a1-4)]GlcNAc(b1-3)[Fuc(a1-3)[Gal(b1-4)]GlcNAc(b1-6)]Gal(b1-4)Glc
# How it was run: (§1)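 Glycan array data came from 3228 arrays in the Consortium for Functional Glycomics database, and only arrays with an available protein sequence were kept. Glycan names were put into IUPAC-condensed notation, and columns mapping to the same glycan were averaged. The binding signal is a within-array Z-score, averaged across arrays of one protein sequence run at different concentrations or buffers and across linkers. A negative Z-score can be read as non-binding.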
# Fuc(a1-2)Gal(b1-4)Glc6S = target: Fuc(a1-2)Gal(b1-4)Glc6S
# How it was run: as §1
# [2] = target: Fuc(a1-2)Gal(b1-4)GlcNAc(b1-3)[Fuc(a1-3)[Gal(b1-4)]GlcNAc(b1-6)]Gal(b1-4)Glc
# How it was run: as §1
# [3] = target: Fuc(a1-2)Gal6S(b1-3)GlcNAc6S
# How it was run: as §1
# Fuc(a1-2)Gal6S(b1-4)Glc = target: Fuc(a1-2)Gal6S(b1-4)Glc
# How it was run: as §1
# [4] = target: Fuc(a1-2)[Gal(a1-3)]Gal(b1-3)GlcNAc(b1-3)GalNAc
# How it was run: as §1
# [5] = target: Fuc(a1-2)[Gal(a1-3)]Gal(b1-4)GlcNAc(b1-3)GalNAc
# How it was run: as §1
# [6] = target: Fuc(a1-2)[Gal(a1-3)]Gal(b1-4)GlcNAc(b1-3)[Fuc(a1-2)[Gal(a1-3)]Gal(b1-4)GlcNAc(b1-6)]GalNAc
# How it was run: as §1
# [7] = target: Fuc(a1-2)[GalNAc(a1-3)]Gal(b1-4)Glc
# How it was run: as §1
# [8] = target: Fuc(a1-3)[Gal(b1-4)]Glc6S
# How it was run: as §1
# [9] = target: Fuc(a1-3)[Gal(b1-4)]GlcNAc(b1-3)GalNAc
# How it was run: as §1
# [10] = target: Fuc(a1-3)[Gal3S(b1-4)]Glc
# How it was run: as §1
# Fuc(a1-4)GlcNAc = target: Fuc(a1-4)GlcNAc
# How it was run: as §1
# [11] = target: Gal(a1-3)Gal(b1-4)GlcNAc(b1-6)GalNAc
# How it was run: as §1
# [12] = target: Gal(b1-3)GlcNAc(b1-2)Man(a1-3)[GlcNAc(b1-4)][Gal(b1-3)GlcNAc(b1-2)Man(a1-6)]Man(b1-4)GlcNAc(b1-4)GlcNAc
# How it was run: as §1
# [13] = target: Gal(b1-3)GlcNAc(b1-3)Gal(b1-4)[Fuc(a1-3)]GlcNAc(b1-6)[Gal(b1-3)GlcNAc(b1-3)]Gal(b1-4)Glc
# How it was run: as §1
# [14] = target: Gal(b1-3)GlcNAc(b1-6)GalNAc
# How it was run: as §1
# [15] = target: Gal(b1-3)[Fuc(a1-4)]GlcNAc(b1-2)Man
# How it was run: as §1
# Gal(b1-4)GlcNAc(b1-2)Man = target: Gal(b1-4)GlcNAc(b1-2)Man
# How it was run: as §1
# [16] = target: Gal(b1-4)GlcNAc(b1-2)Man(a1-3)[Gal(b1-4)GlcNAc(b1-2)Man(a1-6)]Man(b1-4)GlcNAc(b1-4)GlcNAc
# How it was run: as §1
# [17] = target: Gal(b1-4)GlcNAc(b1-2)Man(a1-3)[Gal(b1-4)GlcNAc(b1-2)Man(a1-6)][GlcNAc(b1-4)]Man(b1-4)GlcNAc(b1-4)[Fuc(a1-6)]GlcNAc
# How it was run: as §1
# [18] = target: Gal(b1-4)GlcNAc(b1-2)Man(a1-3)[GlcNAc(b1-4)][Gal(b1-4)GlcNAc(b1-2)Man(a1-6)]Man(b1-4)GlcNAc(b1-4)GlcNAc
# How it was run: as §1
# [19] = target: Gal(b1-4)GlcNAc(b1-2)[Gal(b1-4)GlcNAc(b1-4)]Man(a1-3)[GlcNAc(b1-4)][Gal(b1-4)GlcNAc(b1-2)[Gal(b1-4)GlcNAc(b1-6)]Man(a1-6)]Man(b1-4)GlcNAc(b1-4)GlcNAc
# How it was run: as §1
# [20] = target: Gal(b1-4)GlcNAc(b1-2)[Gal(b1-4)GlcNAc(b1-6)]Man(a1-6)[GlcNAc(b1-4)][Gal(b1-4)GlcNAc(b1-2)[Gal(b1-4)GlcNAc(b1-4)]Man(a1-3)]Man(b1-4)GlcNAc(b1-4)[Fuc(a1-6)]GlcNAc
# How it was run: as §1
# [21] = target: Gal(b1-4)GlcNAc(b1-3)Gal(b1-4)GlcNAc(b1-3)Gal(b1-4)GlcNAc(b1-2)[Gal(b1-4)GlcNAc(b1-3)Gal(b1-4)GlcNAc(b1-3)Gal(b1-4)GlcNAc(b1-6)]Man(a1-6)[Gal(b1-4)GlcNAc(b1-3)Gal(b1-4)GlcNAc(b1-3)Gal(b1-4)GlcNAc(b1-2)Man(a1-3)]Man(b1-4)GlcNAc(b1-4)[Fuc(a1-6)]GlcNAc
# How it was run: as §1
# [22] = target: Gal(b1-4)GlcNAc(b1-3)Gal(b1-4)GlcNAc(b1-6)[Gal(b1-3)]GalNAc
# How it was run: as §1
# [23] = target: Gal(b1-4)GlcNAc(b1-3)[Fuc(a1-3)GlcNAc(b1-6)]Gal(b1-4)Glc
# How it was run: as §1
binder,measurement,setting,value
B1,glycan array binding signal (z-score),[1],-0.277
same,glycan array binding signal (z-score),Fuc(a1-2)Gal(b1-4)Glc6S,-0.121
same,glycan array binding signal (z-score),[2],-0.392
same,glycan array binding signal (z-score),[3],4.34
same,glycan array binding signal (z-score),Fuc(a1-2)Gal6S(b1-4)Glc,0.069
same,glycan array binding signal (z-score),[4],-0.259
same,glycan array binding signal (z-score),[5],-0.204
same,glycan array binding signal (z-score),[6],2.82
same,glycan array binding signal (z-score),[7],0.064
same,glycan array binding signal (z-score),[8],-0.398
same,glycan array binding signal (z-score),[9],-0.275
same,glycan array binding signal (z-score),[10],-0.017
same,glycan array binding signal (z-score),Fuc(a1-4)GlcNAc,20
same,glycan array binding signal (z-score),[11],0.154
same,glycan array binding signal (z-score),[12],0.595
same,glycan array binding signal (z-score),[13],-0.453
same,glycan array binding signal (z-score),[14],-0.248
same,glycan array binding signal (z-score),[15],1.28
same,glycan array binding signal (z-score),Gal(b1-4)GlcNAc(b1-2)Man,1.37
same,glycan array binding signal (z-score),[16],0.061
same,glycan array binding signal (z-score),[17],-0.352
same,glycan array binding signal (z-score),[18],-0.309
same,glycan array binding signal (z-score),[19],-0.455
same,glycan array binding signal (z-score),[20],-0.428
same,glycan array binding signal (z-score),[21],-0.41
same,glycan array binding signal (z-score),[22],-0.399
same,glycan array binding signal (z-score),[23],-0.398
